# Hits are enriched below; roughly 2% of the tested compounds scored in any of these assays.
# PG9 binder: binders of HIV-1 gp120 antibody PG9, primary screen, biochemical, TR-FRET. TR-FRET gp120-PG9 antibody binding. inhibition, % at 6.7 µM. AID 624416, 2012. 360,000 compounds, 0.43% hits. HIV-1 gp120 / PG9 antibody interaction; in the data active = inhibition above about 8.5%
# Granule exo inh: LAMP-1 surface exposure blockers, TALL-104 cells – cell-based, flow cytometry, MLPCN library, primary screen; TALL-104 LAMP-1 surface exposure; cells stimulated with thapsigargin and PMA; inhibition, % at 10 µM; 360,000 compounds, 0.66% hits; AID 651702, 2012;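 active = inhibition above about 55%, limit read from the data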
# VLA-4 inh: inhibition in human VLA-4 binding assay, primary screen, VLA-4 allosteric modulator project, MLPCN library, flow cytometry, VLA-4 expressing cells; 330,000 compounds, 0.2% hits; AID 2557, 2010; inhibition, % (about 7 µM as worked out from the volumes in the protocol); ligand binding flow cytometry; in the data active = inhibition above about 50%
# Rev-erbA mod: modulators of Rev-erb alpha DNA binding, primary screen, biochemical, FITC-DNA, fluorescence polarization, uHTS; Nuclear receptor subfamily 1 group D member 1 (Homo sapiens), P20393; Rev-erbα–FITC-DNA binding, 90 min; activity, % at 10 µM; 370,000 compounds, 0.79% hits; AID 1259318, 2017;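 active = activity above about 14%, limit read from the data; passing the limit was not always enough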;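 also: 0% = DMSO wells with 35 nM protein and 100% = DMSO wells with 750 nM protein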
# Target sequence (P20393 whole entry, looked up): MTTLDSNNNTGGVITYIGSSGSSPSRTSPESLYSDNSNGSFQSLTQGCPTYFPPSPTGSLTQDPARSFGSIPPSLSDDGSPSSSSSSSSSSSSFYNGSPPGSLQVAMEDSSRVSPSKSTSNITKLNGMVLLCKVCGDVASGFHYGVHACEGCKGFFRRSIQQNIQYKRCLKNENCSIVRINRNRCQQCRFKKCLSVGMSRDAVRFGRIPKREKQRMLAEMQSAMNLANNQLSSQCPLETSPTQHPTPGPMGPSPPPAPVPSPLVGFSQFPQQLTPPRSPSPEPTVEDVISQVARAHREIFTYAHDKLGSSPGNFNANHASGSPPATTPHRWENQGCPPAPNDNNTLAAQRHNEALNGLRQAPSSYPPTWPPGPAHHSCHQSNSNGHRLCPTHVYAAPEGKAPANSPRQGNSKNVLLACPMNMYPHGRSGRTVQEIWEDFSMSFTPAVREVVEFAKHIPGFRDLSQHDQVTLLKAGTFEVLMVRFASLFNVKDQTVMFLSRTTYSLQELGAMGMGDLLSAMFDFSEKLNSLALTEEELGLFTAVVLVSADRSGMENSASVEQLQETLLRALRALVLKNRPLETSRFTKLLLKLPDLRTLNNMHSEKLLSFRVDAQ
# ABCB6 inh MLPCN: ABCB6 transporter inhibitors, primary screen, K562-ABCB6 cells, flow cytometry, MLPCN library | AID 602162, 2011 | fluorescence ratio to DMSO, % at 10 µM | K562-ABCB6 porphyrin accumulation, 1 h; active compounds read low | 360,000 compounds, 0.19% hits;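 active = fluorescence ratio to DMSO below 75%, the collection mean minus 3 SD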;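 also: signal is porphyrin accumulated inside mitochondria; 100% equals median channel fluorescence of DMSO control wells; lower ratio means ABCB6 inhibition with less porphyrin fluorescence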
# Granule exo CP1: inhibitors of lytic granule exocytosis, confirmation, TALL-104 cells, flow cytometry, Cherry Pick01; shares compounds with Granule exo inh; LAMP-1 externalization; stimulated with PMA plus thapsigargin; inhibition, % at 10 µM; 1,500 compounds, 11% hits; in the data active = inhibition above about 60%;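 also: 0% = stimulated vehicle wells and 100% = unstimulated wells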
# The depositor's hits bear a star; . = no result given.
SMILES,PG9 binder,Granule exo inh,VLA-4 inh,Rev-erbA mod,ABCB6 inh MLPCN,Granule exo CP1
Cc1ccsc1/C=N/NC(=O)CNC(=O)c1ccco1,-1,0,30,.,100,.
COc1ccc(Br)cc1CN(C)C(=O)CNC(=O)c1ccc2ccccc2c1,1,58*,16,1,96,-5
COc1ccc(CCN2CCCC(CN(C)Cc3cccc(OC)c3)C2)cc1 (configuration not stated),2,56*,-6,-1,96,-14
CCOc1cccc2sc(N(CCCN(C)C)C(=O)c3ccc(S(=O)(=O)N(CC)Cc4ccccc4)cc3)nc12,-1,64*,16,12,100,60*
Cc1cc(C(=O)N(C)CC(=O)Nc2ccccc2C(F)(F)F)c(C)o1,0,62*,18,-3,97,-14
CN(c1ccccc1)S(=O)(=O)c1ccc(C(=O)NCCc2ccc(F)cc2)cc1,-1,72*,8,-1,95,-4
C=CCn1c(COc2cccc(C)c2)nnc1SCC(=O)c1c(N)n(C)c(=O)n(C)c1=O,0,-2,.,-2,98,.
Cc1ccc(S(=O)(=O)NCC(c2ccco2)S(=O)(=O)c2ccccc2)cc1 (configuration not stated),0,-3,-17,-2,97,.
O=C1C(=O)N(CCCn2ccnc2)C(c2ccc([N+](=O)[O-])cc2)/C1=C(\O)c1ccc2c(c1)OCCO2 (configuration not stated),0,3,-22,0,101,.
CC(NC(=O)CSc1nc2c(c(C(F)(F)F)n1)CCc1ccccc1-2)c1ccccc1 (configuration not stated),1,59*,-4,4,91,-3
COc1ccc(Cl)c(-c2cc(C(=O)NCc3ccc(C(F)(F)F)cc3)[nH]n2)c1,0,97*,.,5,98,64*
Cc1ccc(-n2cc(-c3ccccc3)c3c(N4CCN(C)CC4)ncnc32)cc1,0,69*,16,-2,96,7
Cc1ccc(-c2csc(NC(=O)Cc3ccc(F)cc3)n2)o1,-2,75*,3,-4,106,-13
C=C(C)[C@@H]1CC2=C(OC)C(CC=C(C)C)(CC=C(C)C)C(=O)C(C(=O)c3ccccc3)=C2O1,.,.,.,4,.,.
O=C(NCCOc1nc(N2CCOCC2)nc(N2CCOCC2)n1)Nc1ccc(Cl)cc1,4,-2,0,-2,108,.
CC(C)(C)C(=O)NCC12C=CC(O1)C1C(=O)N(c3ccccc3)C(=O)C12 (configuration not stated),0,64*,8,.,76,1
COC(=O)[C@H]1C[C@@]2(N3CCCC3)c3ccccc3N(C(=O)OC(C)(C)C)[C@H]2N1C(=O)OC(C)(C)C,.,.,.,-3,.,.
COC(=O)CCC(=O)Nc1sc(C)c(C)c1C(N)=O,2,2,8,0,105,.
CC1CCCN(CCOc2cccc(Oc3ccccc3)c2)C1 (configuration not stated),-2,60*,8,6,94,-10
COC(=O)[C@H](C(C)C)N(CCc1cn(Cc2ccccc2)nn1)S(=O)(=O)c1ccccc1Br,.,.,.,1,.,.
COc1ccc(N2C(=O)NC(NC(=O)C(C)(C)C)(C(F)(F)F)C2=O)cc1 (configuration not stated),0,0,13,-1,102,.
COc1ccc(NS(=O)(=O)c2cccc(C(=O)N3CCN(Cc4ccc5c(c4)OCO5)CC3)c2)cc1,0,-1,34,4,100,.
Cc1cccc(OCCOC(=O)c2c(-c3ccccc3)noc2C)c1,0,75*,-6,7,90,-9
C[C@@H]1CN([C@@H](C)CO)C(=O)CCCn2cc(nn2)CO[C@H]1CN(C)C(=O)Nc1ccc(-c2cccs2)cc1,0,.,.,-3,.,.
COc1ccc2nc(N(CCN(C)C)C(=O)c3ccc4ncsc4c3)sc2c1,-2,75*,.,-7,99,-13
C[C@@H]1CN([C@H](C)CO)C(=O)c2c(c3ccccc3n2C)-c2ccccc2CO[C@H]1CN(C)Cc1ccc(Oc2ccccc2)cc1,-1,56*,.,8,94,8
Cc1ccc(-c2nn(-c3ccccc3)cc2CN(Cc2ccccc2)C(=O)c2ccco2)o1,-1,108*,-14,-2,98,104*
Nc1[nH]c(C(=O)c2ccccc2)c(-c2ccc(Cl)cc2)c1C(=O)NCCC1=CCCCC1,.,.,.,-8,.,.

# Bioassay records: PubChem, several laboratories
